# Reference: PubChem BioAssay
# For some of these results: Potency and affinity values are given separately. The list shows a part of the results. Results filed as inconclusive are left out. Activity calls are given as the source filed them. Unless noted, no rule for the calls is given here.
# How the values were obtained:
# [1] = A549 cell cytotoxicity, dose response, cytotoxicity control, plate reader, cherry-pick, antagonist series (AID 743412);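 also: 0% = neutral control wells and -100% = positive control wells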
# [2] = Ring1 de-repression measured by qPCR – cell-based, mouse ESC, RT-qPCR, cherry-pick, esBAF inhibitor project, confirmation (AID 743176;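 active = Ring1 gene expression raised more than 2-fold over untreated cells in both replicates at either tested dose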;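 also: Ring1 transcript normalised to actin housekeeping signal by TaqMan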); conditions: mouse ESC E14, Ring1 mRNA RT-qPCR fold change, stronger effect = higher value
# [3] = Fgf4 repression measured by qPCR – cell-based, mouse ESC, RT-qPCR, cherry-pick, esBAF inhibitor project, confirmation (AID 743177;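 active = Fgf4 expression under 0.8 fold of control in both repeat measurements at one or both tested doses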;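 also: Fgf4 transcript normalised to actin in duplex TaqMan qPCR; cells exposed to compound for 24 h before lysis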); conditions: mouse ESC E14, Fgf4 mRNA qPCR fold change, stronger effect = lower value
# [4] = Bmi1 mRNA increase in mouse ESCs – cell-based, RT-qPCR, mouse ESC, single point, cherry-pick, confirmation (AID 743180;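 active = Bmi1 expression fold change above 6 at either tested concentration, seen in replicate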;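 also: higher fold means more Bmi1 de-repression and stronger esBAF inhibition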); conditions: mouse ESC E14, Bmi1 mRNA qPCR fold, stronger effect = higher value
# [5] = viability loss in A549 cells – cell-based, plate reader, single point, cherry-pick, cytotoxicity control (AID 743188); conditions: at 25 µM
# [6] = viability loss in HepG2 cells – cell-based, plate reader, single point, cherry-pick, cytotoxicity control (AID 743189; in the data active = activity change below about -50%); conditions: at 25 µM, stronger effect = lower value
# [7] = viability loss in HEK293 cells – cell-based, plate reader, single point, cherry-pick, cytotoxicity control (AID 743190; in the data active = activity change below about -38%, passing the limit was not always enough); conditions: at 25 µM
# [8] = toxicity toward HepG2 liver cells – cell-based, plate reader, cherry-pick, antagonist series, cytotoxicity control, dose response (AID 743416);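 also: 0% = neutral control wells and -100% = positive control wells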
smiles,measurement,setting,value
CCCOc1ccc2cc(-c3ccccn3)c(=O)oc2c1,outcome,[1],inactive
Cc1ccc(-c2nc(-c3ccncc3)no2)cc1C,outcome,[1],inactive
COc1ccc(-n2nnnc2-c2nc3ccccc3s2)cc1,outcome,[1],inactive
O=C(c1cc(-c2ccc(Cl)cc2)on1)N1CCN(c2ccccc2)CC1,fold change,"[2]; Ring1 fold increase, at 7 µM",1.25
same,fold change,[2]; at 33 µM,1.06 (inactive)
same,Fgf4 expression fold change,"[3]; Fgf4 expression, at 7 µM",1.02
same,Fgf4 expression fold change,[3]; at 33 µM,0.994 (inactive)
same,fold change,"[4]; Bmi1 de-repression, at 7 µM",1.17
same,fold change,[4]; at 33 µM,1.27 (inactive)
same,cell viability change % (negative = cytotoxic),[5],-16.6% (inactive)
same,"activity change, negative = inhibition",[6],9.34% (inactive)
same,"activity change, negative = inhibition",[7],-19.5% (inactive)
COCCn1c(C)cc(C(=O)CSc2nc3ccccc3s2)c1C,outcome,[1],inactive
O=C(Cn1ncc(Cl)c(Cl)c1=O)c1ccc2c(c1)OCCO2,outcome,[1],inactive
COc1ccc(CNC(=O)COc2ccccc2C(=O)c2cnn(-c3ccccc3)c2)cc1OC,fold change,"[2]; Ring1 fold increase, at 7 µM",1.09
same,fold change,[2]; at 33 µM,1.32 (inactive)
same,Fgf4 expression fold change,"[3]; Fgf4 expression, at 7 µM",1.03
same,Fgf4 expression fold change,[3]; at 33 µM,0.967 (inactive)
same,fold change,"[4]; Bmi1 de-repression, at 7 µM",1.36
same,fold change,[4]; at 33 µM,1.57 (inactive)
same,cell viability change % (negative = cytotoxic),[5],0.333% (inactive)
same,"activity change, negative = inhibition",[6],-55.5% (active)
same,"activity change, negative = inhibition",[7],-15.3% (inactive)
O=C(NC1(Cc2ccccc2)CCN(Cc2ccc(-c3ccccc3)cc2)C1=O)c1ccccc1 (stereo not drawn),outcome,[1],inactive
CCc1sc(C(=O)N2CCN(CC(=O)Nc3cccc(F)c3)CC2)cc1C,fold change,"[2]; Ring1 fold increase, at 7 µM",1.14
same,fold change,[2]; at 33 µM,1.01 (inactive)
same,Fgf4 expression fold change,"[3]; Fgf4 expression, at 7 µM",1.11
same,Fgf4 expression fold change,[3]; at 33 µM,0.972 (inactive)
same,fold change,"[4]; Bmi1 de-repression, at 7 µM",1.34
same,fold change,[4]; at 33 µM,1.56 (inactive)
same,cell viability change % (negative = cytotoxic),[5],0.0417% (inactive)
same,"activity change, negative = inhibition",[6],-21.7% (inactive)
same,"activity change, negative = inhibition",[7],-24% (inactive)
O=C(CCNC(=O)c1ccccc1)Nc1nc2ccccc2s1,fold change,"[2]; Ring1 fold increase, at 7 µM",1.2
same,fold change,[2]; at 33 µM,0.581 (inactive)
same,Fgf4 expression fold change,"[3]; Fgf4 expression, at 7 µM",0.839
same,Fgf4 expression fold change,[3]; at 33 µM,0.653 (active)
same,fold change,"[4]; Bmi1 de-repression, at 7 µM",1.36
same,fold change,[4]; at 33 µM,1.77 (inactive)
same,cell viability change % (negative = cytotoxic),[5],-14% (inactive)
same,"activity change, negative = inhibition",[6],11.7% (inactive)
same,"activity change, negative = inhibition",[7],-12.3% (inactive)
Cc1ccc(C(=O)Nc2ccc3c(c2)OCO3)cc1S(=O)(=O)N1CCCCC1,fold change,"[2]; Ring1 fold increase, at 7 µM",1.42
same,fold change,[2]; at 33 µM,1.4 (inactive)
same,Fgf4 expression fold change,"[3]; Fgf4 expression, at 7 µM",0.993
same,Fgf4 expression fold change,[3]; at 33 µM,0.915 (inactive)
same,fold change,"[4]; Bmi1 de-repression, at 7 µM",1.85
same,fold change,[4]; at 33 µM,1.9 (inactive)
same,cell viability change % (negative = cytotoxic),[5],4.97% (inactive)
same,"activity change, negative = inhibition",[6],-30.2% (inactive)
same,"activity change, negative = inhibition",[7],-2.34% (inactive)
COc1ccc(-c2csc(Nc3cccc(C)n3)n2)cc1OC,fold change,"[2]; Ring1 fold increase, at 7 µM",1.32
same,fold change,[2]; at 33 µM,1.24 (inactive)
same,fold change,"[4]; Bmi1 de-repression, at 7 µM",1.47
same,fold change,[4]; at 33 µM,2.28 (inactive)
same,cell viability change % (negative = cytotoxic),[5],-8.92% (inactive)
same,"activity change, negative = inhibition",[6],29% (inactive)
same,"activity change, negative = inhibition",[7],4.06% (inactive)
Cc1ccc(-c2nc(COC(=O)c3c(C)noc3C)cs2)cc1,fold change,"[2]; Ring1 fold increase, at 7 µM",1.44
same,fold change,[2]; at 33 µM,1.18 (inactive)
same,Fgf4 expression fold change,"[3]; Fgf4 expression, at 7 µM",1.15
same,Fgf4 expression fold change,[3]; at 33 µM,1.07 (inactive)
same,fold change,"[4]; Bmi1 de-repression, at 7 µM",1.56
same,fold change,[4]; at 33 µM,1.73 (inactive)
same,cell viability change % (negative = cytotoxic),[5],-1.11% (inactive)
same,"activity change, negative = inhibition",[6],-41.9% (inactive)
same,"activity change, negative = inhibition",[7],-15.3% (inactive)
COc1ccc(N=Cc2c(O)[nH]c3ccccc23)cc1OC,fold change,"[2]; Ring1 fold increase, at 7 µM",1.32
same,fold change,[2]; at 33 µM,1.03 (inactive)
same,Fgf4 expression fold change,"[3]; Fgf4 expression, at 7 µM",1.1
same,Fgf4 expression fold change,[3]; at 33 µM,1.2 (inactive)
same,fold change,"[4]; Bmi1 de-repression, at 7 µM",1.45
same,fold change,[4]; at 33 µM,2 (inactive)
same,cell viability change % (negative = cytotoxic),[5],0.475% (inactive)
same,"activity change, negative = inhibition",[6],24% (inactive)
same,"activity change, negative = inhibition",[7],-17.2% (inactive)
Clc1cccc(Cl)c1Cn1nnc(-c2cccs2)n1,fold change,"[2]; Ring1 fold increase, at 7 µM",1.24
same,fold change,[2]; at 33 µM,0.998 (inactive)
same,Fgf4 expression fold change,"[3]; Fgf4 expression, at 7 µM",1.02
same,Fgf4 expression fold change,[3]; at 33 µM,0.892 (inactive)
same,fold change,"[4]; Bmi1 de-repression, at 7 µM",1.24
same,fold change,[4]; at 33 µM,1.5 (inactive)
same,cell viability change % (negative = cytotoxic),[5],-14.2% (inactive)
same,"activity change, negative = inhibition",[6],-32% (inactive)
same,"activity change, negative = inhibition",[7],-18.7% (inactive)
CC(C)(C)c1ccc(-c2nc(-c3ccncc3)no2)cc1,outcome,[1],inactive
Cc1ccc(-c2csc(Nc3ccccn3)n2)cc1,outcome,[1],inactive
O=C(CN1C(=O)c2ccccc2S1(=O)=O)c1ccc(F)c(F)c1,outcome,[1],inactive
same,outcome,[8],inactive
CCCCCc1ccc(-c2ccc(C(=O)O)cc2)nc1,outcome,[1],inactive
same,outcome,[8],inactive
Clc1ccc(-n2ncc3c(N4CCCC4)ncnc32)cc1,outcome,[1],inactive
same,outcome,[8],inactive
C[C@@H]1CN([C@@H](C)CO)C(=O)c2cc(NS(=O)(=O)c3ccc(F)cc3)ccc2O[C@H]1CN(C)Cc1ccc(-c2ccccc2)cc1,outcome,[1],inactive
same,outcome,[8],inactive
CCN(CC)S(=O)(=O)c1cc(C(=O)OCC(=O)Nc2ccc(-c3nc4ccc(C)cc4s3)cc2)ccc1F,outcome,[1],inactive
same,outcome,[8],inactive
CN(c1ccccc1)S(=O)(=O)c1cccc(NC(=O)c2cc(=O)c3ccccc3o2)c1,outcome,[1],inactive
same,outcome,[8],inactive
CCOC(=O)c1cn2nc(N3CCCC3)ccc2n1,outcome,[1],inactive
same,outcome,[8],inactive
Cc1ccc(-c2nnc(-c3ccccc3Br)o2)cc1,outcome,[1],inactive
same,outcome,[8],inactive
